# The campaign covered roughly 1,500 compounds. About 430 (29%) were called active. No rule for the calls is given here. A selection follows. Entries with a potency or affinity are not part of this list.
# Experiment: insulin secretion activators without glucose, dose response, counter-screen for glucose-dependent insulin secretion activators, cell-based, INS-1E, Gaussia luciferase, luminescence, cherry-pick (AID 977606);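 also: 0% = median of neutral control wells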
# Details: INS-1E Gaussia luciferase insulin secretion, no glucose, 100% = twice neutral-control luminescence; series mostly up to 35 µM; activation: at the top concentration
row,Structure (SMILES),activation
1,O=S(=O)(c1ccc(NCCCO)nc1)N1CCOCC1,-4.23% (inactive)
2,CCOc1ncccc1C(=O)OCC(=O)NCCc1ccc(S(N)(=O)=O)cc1,-1.58% (inactive)
3,CCOC(=O)c1cn(-c2ccccc2)nc1-c1ccncc1,16.9% (inactive)
4,COCCNc1nc(NCCCN(C)C)c2sccc2n1,-7.39% (inactive)
5,CCCc1nnc2n1N=C(c1ccc(OC)c(OC)c1)CS2,-7.53% (inactive)
6,O=S(=O)(c1cccs1)N1CN(C2CCCCC2)c2nc3ccccc3nc21,-1.77% (inactive)
7,Cc1nc(N)c(C#N)c(-c2cccnc2)c1-c1ccccc1,-1.76% (inactive)
8,O=C1NC(c2ccccc2)c2c(-c3ccccc3)n[nH]c21 (configuration not stated),4.52% (inactive)
9,C=CCN1C(=O)c2n[nH]c(COC)c2C1c1ccc(F)cc1 (configuration not stated),28.3% (inactive)
10,CNC(=O)C(=O)NCC1OCCCN1S(=O)(=O)c1ccc(F)cc1C (configuration not stated),6.38% (inactive)
11,COc1ccc(-c2ocnc2C(=O)Nc2ccc(N3CCOCC3)cc2N2CCOCC2)cc1OC,-16.6% (inactive)
12,O=C(Cc1ccsc1)NNC(=O)c1ccccc1Cl,-8.88% (inactive)
13,C/C=C1\COC(C(=O)NCc2ccccc2)(C(F)(F)F)C=C1C=C(C)C (configuration not stated),12.9% (inactive)
14,CCC(CC)NC(=O)CN1CCN(S(=O)(=O)c2cccs2)CC1,-5.53% (inactive)
15,COc1ccc(CCNC(=O)CCCc2nnc3n(C)c(=O)c4sccc4n23)cc1OC,20.7% (inactive)
16,Cc1cc(Oc2cccnc2)ccc1NC(=O)Cc1cn(C)c2ccccc12,-5.92% (inactive)
17,Cc1ccc2c(c1)N(C(C)C(=O)NCc1cccs1)C(=O)CO2 (configuration not stated),-11.5% (inactive)
18,CCCn1c(C)cc(C)c(C#N)c1=O,2.75% (inactive)
19,C[C@H](CO)N1C[C@H](C)[C@@H](CN(C)C(=O)CC2CC2)Oc2cc(C#CC(C)(C)O)ccc2S1(=O)=O,18% (inactive)
20,COCC(=O)N(C)C[C@H]1Oc2cc(Br)ccc2S(=O)(=O)N([C@H](C)CO)C[C@H]1C,-3% (inactive)
21,C[C@H]1CN([C@@H](C)CO)C(=O)c2cc(C#CCc3ccccc3)cnc2O[C@@H]1CN(C)C(=O)C1CC1,-25.5% (inactive)
22,COc1ccccc1-c1cnc2c(c1)C(=O)N([C@H](C)CO)C[C@@H](C)[C@@H](CN(C)C(C)=O)O2,33.6% (inactive)
23,Cc1c(P(=S)(c2ccccc2)c2ccccc2)[n+]2ccccc2n1C/C=C/c1ccccc1,35.7% (inactive)

row,Structure (SMILES),activation
1,COc1cc2c(cc1OC)-c1cc(Nc3ccccc3Br)nc(=O)n1CC2,-12.7% (inactive)
2,CCNc1nc(C)nc2c1oc1ccccc12,-3.38% (inactive)
3,O=C(COC(=O)c1ncc(Cl)c(Cl)c1Cl)NC1CCS(=O)(=O)C1 (configuration not stated),-6.54% (inactive)
4,Fc1ccccc1-c1nnc2ccc3ccccc3n12,-4.34% (inactive)
5,O=c1c2ccccc2nnn1Cc1ccccc1,-13.8% (inactive)
6,CCc1nc2n[nH]c(N)c2c2c1CCCC2,15.9% (inactive)
7,COCCNc1nc(NCCCN2CCCC2=O)c2sccc2n1,0.526% (inactive)
8,CCCCOc1ccc(C2=NNC(=O)CC2)cc1,2.01% (inactive)
9,CCc1cc2c(COC(=O)c3cccc(NS(C)(=O)=O)c3)cc(=O)oc2cc1O,-6.11% (inactive)
10,COCCNc1nc(Oc2ccc(C(N)=O)cc2)c2sccc2n1,-5.61% (inactive)
11,CC(C)Cc1nc2n[nH]c(N)c2c2c1COC(C)(C)C2,10.5% (inactive)
12,Cc1cc(C)c2oc(C(=O)Nc3ccc(S(=O)(=O)Nc4nccc(C)n4)cc3)cc(=O)c2c1,-2.17% (inactive)
13,O=C(N/N=C/c1ccc2c(c1)OCO2)c1ccc(Cl)cc1Cl,-15.4% (inactive)
14,C=CCNC(=O)c1cc(-c2ccc3c(c2)OCO3)on1,-13.2% (inactive)
15,COc1ccc(C2CC(=O)Nc3sc(=N)c4c(N)c(C#N)c(N)nc4c32)cc1OC (configuration not stated),-7.45% (inactive)
16,Cc1ccsc1/C=N/n1c(-c2ccncc2)n[nH]c1=S,1.74% (inactive)
17,COCCNc1nc(N2CCCCC2)c2cnn(C)c2n1,7.01% (inactive)
18,COc1cc2c(cc1OC)C(Cc1ccc(O)cc1)N(C)CC2 (configuration not stated),-9.53% (inactive)
19,COc1cc2c(cc1OC)C(Cc1ccc(O)cc1)NCC2 (configuration not stated),-1.37% (inactive)
20,c1ccc(-c2nc(NCC3CC3)nc3ccsc23)cc1,7.35% (inactive)
21,CN1CCCCC(NC(=O)c2ccccc2)C1=O (configuration not stated),9.94% (inactive)
22,Cc1nccn1-c1ncnc2sc3c(c12)CCCC3,-5.65% (inactive)
23,COc1ccccc1CSc1nc2c(c(=O)n(C)c(=O)n2C)n1C,-8.58% (inactive)

row,Structure (SMILES),activation
1,COC(=O)c1ccc(CNC(=O)CCc2c[nH]c3ccccc23)cc1,-10.2% (inactive)
2,Cc1nnc2c(NCCC(C)C)nc3ccccc3n12,-2.67% (inactive)
3,CCOC(=O)c1nc(NCc2cccnc2)c2ccccc2n1,-0.868% (inactive)
4,Cn1c(=O)n(Cc2ccccc2Br)c2ccccc21,27.3% (inactive)
5,CC(C)CCN1CC(O)=C(c2nc(-c3ccc(Cl)cc3)cs2)C1=N,4.45% (inactive)
6,C=CCNc1cc(C)oc(=O)c1C(=O)CCC,-6.6% (inactive)
7,COc1ccccc1Cn1c(=O)oc2ccccc21,1.4% (inactive)
8,COc1ccc(CNC(=O)C2Cc3c(-c4cccc(F)c4)ccnc3O2)cc1OC (configuration not stated),-55.6% (inactive)
9,COc1ccccc1CNS(=O)(=O)c1cc(-c2cc(C)no2)ccc1C(C)C,-7.45% (inactive)
10,COc1ccc(CN2CCOC2=O)cc1OC,-14.9% (inactive)
11,COC(=O)[C@]1(Cc2ccccc2)N[C@H](CN(C)C(=O)Nc2ccc(C)cc2)[C@@H]2C(=O)N(C)C(=O)[C@@H]21,-4.45% (inactive)
12,CCNc1nc(NC(C)C)nc(N(C)C#N)n1,-1.68% (inactive)
13,CC1CN(S(=O)(=O)c2cc(C(=O)NC(C)c3cccnc3)ccc2Cl)CC(C)O1 (configuration not stated),-5.54% (inactive)
14,COc1cc2c(cc1OC)[C@H](C)N(C(=O)NCc1ccccc1)CC2,-7.31% (inactive)
15,CC(=O)Nc1nc(C)nc(-c2ccccc2OC(C)=O)n1,25.7% (inactive)
16,Cc1ccc(C(CC(=O)O)NC(=O)c2ccc(S(=O)(=O)N3CC(C)OC(C)C3)cc2)cc1 (configuration not stated),-15.2% (inactive)
17,CCOC1=C2[C@H](c3ccc(C)cc3)N(S(=O)(=O)c3ccc(C)cc3)C[C@H]2n2c(=O)n(-c3ccccc3)c(=O)n2C1,0.601% (inactive)
18,CC(=O)c1cccc(-c2csc3ncnc(Sc4nnnn4C)c23)c1,1.21% (inactive)
19,CN1C(=O)NC(c2ccc(O)cc2)C2=C1CN(c1ccccc1)C2=O (configuration not stated),-1.76% (inactive)
20,Cc1ccc(NC(=O)c2ccccc2-c2ccccc2C(=O)O)cc1C,2.93% (inactive)
21,O=C(CC(NC(=O)c1ccccc1)c1ccccc1)Nc1cccc2ccccc12 (configuration not stated),-12.6% (inactive)
22,C=C(C)C1Cc2c(C)nn(-c3cccc4cccnc34)c2C1 (configuration not stated),6.7% (inactive)
23,O=C(COc1ccc(Cl)cc1)NCCS(=O)(=O)N1CCN(c2ccccc2F)CC1,-13.2% (inactive)

row,Structure (SMILES),activation
1,O=C(COc1cccc2c1CCNC2=O)NC1CCCCC1,-5.65% (inactive)
2,COc1ccc(CN(C)C(=O)CCN=C2NS(=O)(=O)c3ccccc32)c(OC)c1,3.04% (inactive)
3,COc1ccc(Cc2nnc(NC(=O)Cc3cccs3)s2)cc1OC,25.7% (inactive)
4,CC(C)CC(=O)Nc1cccc(-c2nc3ncccc3o2)c1,-8.91% (inactive)
5,CCOC(=O)c1oc2ccccc2c1NC(=O)c1ccco1,4% (inactive)
6,CCOC(=O)c1c(C)[nH]c(C(C)=NNC(=O)c2cccs2)c1C,-3.52% (inactive)
7,CCCCOc1ccc(SCCCN2CCOCC2)cc1,53.8% (inactive)
8,C/C(=N\NC(=O)CO/N=C(\C)c1cccs1)c1ccc(N)cc1,-3.9% (inactive)
9,Cc1ccnc(NS(=O)(=O)c2ccc(NC(=O)CCc3ccccc3)cc2)n1,4.42% (inactive)
10,FC(F)(F)c1ccc(Cl)c(-n2c(Cc3cccs3)n[nH]c2=S)c1,-10.4% (inactive)
11,COc1ccc(CNC(=O)C2Cc3c(-c4ccccc4)ccnc3O2)cc1OC (configuration not stated),11% (inactive)
12,O=C(OC1CCOC1=O)c1cc(-c2ccc(Cl)cc2)nc2ccccc12 (configuration not stated),8.02% (inactive)
13,COc1ccc(C2CNC(=O)C2)cc1OC1CCCC1 (configuration not stated),-4.37% (inactive)
14,O=S(=O)(NCc1ccccc1)c1ccc(S(=O)(=O)N2CCCCC2)cc1,-3.85% (inactive)
15,CCCn1c(O)c(N=NC(=O)c2cccnc2)c2cc(Br)ccc21,-27% (inactive)
16,COc1ccc(C(=O)N=C2CCC(C#N)=C3c4cc(OC)c(OC)cc4CCN23)cc1,-15% (inactive)
17,C=CCN=c1sc(C(=O)OC)cc(=O)n1CC=C,-3.79% (inactive)
18,CC(=O)C(C)n1c(CN(C)Cc2ccccc2)nc2c1c(=O)n(C)c(=O)n2C (configuration not stated),-4.37% (inactive)
19,COC(=O)C1CCN(c2cc(Cl)nc(N)n2)CC1,-11% (inactive)
20,COc1ccc(C(=O)Nc2ccccc2C(=O)NCC2CCCO2)cc1 (configuration not stated),5.62% (inactive)
21,O=C(NC(=S)NCC1CCCO1)c1ccc(Cl)cc1Cl (configuration not stated),0.701% (inactive)
22,O=C(Nc1ccc(Br)cc1)c1cc2ccccn2n1,7.83% (inactive)
23,COC(=O)c1c(C)oc(C)c1S(=O)(=O)Nc1ccc(C(C)C)cc1,-3.18% (inactive)

row,Structure (SMILES),activation
1,COc1ccc(/C=C/c2noc(-c3ccccc3OC(C)=O)n2)cc1,4.45% (inactive)
2,CCCCc1[nH]c(=O)c(C#N)c2c1CCCC2,-9.04% (inactive)
3,COC(=O)c1ccc(Oc2ccc(C(F)(F)F)cn2)cc1,4.53% (inactive)
4,c1cc2c(cc1CN1CCN(C3CCCCCC3)CC1)OCO2,1.19% (inactive)
5,CCOc1ncccc1C(=O)NNC(=O)c1ccccc1-n1cccc1,-4.2% (inactive)
6,CCOc1ncccc1C(=O)NCc1ccc(C)cc1,4.91% (inactive)
7,O=C(c1cccs1)N(Cc1ccccn1)Cc1ccco1,-8.86% (inactive)
8,COc1ccc2nc(CCN(C)C(=O)C3CCC(=O)N(Cc4cccc(F)c4)C3)[nH]c2c1 (configuration not stated),-15.1% (inactive)
9,CC1(C)CCCC(C)(C)N1CC(O)COCCOc1ccc(Br)cc1 (configuration not stated),0.686% (inactive)
10,Cc1ccc2c(c1)CCCN2C(=O)c1ccc2c(c1)OCO2,1.47% (inactive)
11,CN(C(=O)c1ccc2c(c1)SC1=NS(=O)(=O)CCN12)C(c1ccccc1)c1ccccc1,-6.46% (inactive)
12,CCOc1ccc(CCNC(=O)Cn2ccc3ccccc3c2=O)cc1OCC,-1.1% (inactive)
13,COc1cc(CN(C)c2ccc(S(=O)(=O)N3CCCC3)cn2)ccc1OC(F)F,1.77% (inactive)
14,CC(C)(C)C1=Nn2c(nnc2C2CCCCC2)SC1,11.8% (inactive)
15,COc1ccc(CCNC(=O)CCC(=O)c2cccs2)cc1OC,-22.3% (inactive)
16,COc1ccc(C2CC(=O)C(c3ccc(C)cc3)=CN2Cc2ccccc2)cc1 (configuration not stated),-10.9% (inactive)
17,CCN1CCN(c2nnc(-c3ccccc3)c3ccccc23)CC1,-5.54% (inactive)
18,CCn1cc(C(=O)O)c(=O)c2cc(F)c(N3CCN(C(=S)NC(=O)c4cccc(C)c4)CC3)cc21,-18% (inactive)
19,CCOC(=O)c1nn(-c2ccccc2)c2nc(Nc3ccccc3)cc(=O)n12,-13.5% (inactive)
20,CC1CC1C(=O)Nc1cc(C(F)(F)F)ccc1N1CCOCC1 (configuration not stated),-7.62% (inactive)

# — PubChem BioAssay AID977606 (Broad Institute, 2014)
